Source: PubChem (National Center for Advancing Translational Sciences (NCATS))
TRHR PAM = allosteric enhancers of human TRH receptor | 360,000 compounds, 0.66% hits | AID 493056 | P34981 | enhancement, % at 2 µM | TRHR cells, fluo-8 calcium fluorescence, EC20 TRH enhancement; in the data active means enhancement above about 30%; further: 0% is about no effect
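TRHR-expressing cells loaded with fluo-8 calcium dye were read kinetically (ex 480/em 530) during compound addition, then stimulated with an EC20 of TRH (10 nM final). Enhancement of the Gq-mediated intracellular calcium response was scored.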
TRHR ag = TRH receptor (human) agonism; TRHR cells, calcium flux fluo-8, FDSS agonist mode; 360,000 compounds, 0.18% hits; activation, % at 2 µM; AID 493084; P34981; further: 0% is about no effect
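TRHR-expressing cells, plated overnight in medium with 10% serum, were loaded with fluo-8 calcium dye at room temperature. After a 10 s baseline, library compound was pin-added and calcium release was recorded kinetically (ex 480/em 530) as agonist response.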
D1 antagonist = antagonists of human D1 dopamine receptor. P21728. HEK293 TREx D1 cells, calcium flux, dopamine EC80; stronger effect = lower value. activity change, negative = inhibition, % at 10 µM. 360,000 compounds, 3.2% hits; in the data active means activity change below about -30%; further: on the % scale 0 is the no-effect control and ±100 the full control effect
Target sequence (P21728 whole entry, looked up): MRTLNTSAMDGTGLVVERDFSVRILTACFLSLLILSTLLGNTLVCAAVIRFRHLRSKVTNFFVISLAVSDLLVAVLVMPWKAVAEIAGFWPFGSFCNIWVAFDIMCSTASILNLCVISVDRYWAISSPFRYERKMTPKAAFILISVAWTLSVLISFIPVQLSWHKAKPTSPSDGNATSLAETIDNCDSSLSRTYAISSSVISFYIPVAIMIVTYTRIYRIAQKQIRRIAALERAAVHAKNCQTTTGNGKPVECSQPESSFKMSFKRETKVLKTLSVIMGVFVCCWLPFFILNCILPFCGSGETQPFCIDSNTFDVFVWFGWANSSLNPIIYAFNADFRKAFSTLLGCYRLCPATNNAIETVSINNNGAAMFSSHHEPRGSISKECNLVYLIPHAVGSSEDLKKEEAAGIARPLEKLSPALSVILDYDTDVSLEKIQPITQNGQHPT
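Kinetic fluorescence of a calcium dye serves as the read-out. D1-expressing Hek293 Trex cells, induced overnight at 30 C, are exposed to compound for 180 s before an EC80 dopamine addition, then read 180 s further.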
D1 agonist = human D1 receptor agonism; P21728; HEK293 T-REx D1 cells, calcium flux, agonist mode; activation, % at 2 µM; 360,000 compounds, 1% hits; AID 504660; further: 0% is about no effect
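Inducible HEK293 T-REx D1 cells, force-coupled to calcium signalling, were plated at 4000 cells/well with tetracycline and held overnight at 30 C. After no-wash calcium dye loading, compound-evoked calcium rise over 180 s flagged agonists.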
D1 PAM = potentiators of human D1 dopamine receptor; AID 504651; HEK293 TREx D1 cells, calcium flux, dopamine EC20 potentiation; P21728; potentiation, % at 10 µM; 360,000 compounds, 0.036% hits; in the data active means potentiation above about 30%; further: 0% is about no effect
Numbers without * were called inactive; x = not tested or not shown; ! = not confirmed by another sample. Shown are actives, neighbours in structure and some others; about 4.7% of the full set was active somewhere. Unless noted, no stated cut-off is given here; in the data, active means activation above about 30%; inactive means the rest.

SMILES	TRHR PAM	TRHR ag	D1 antagonist	D1 agonist	D1 PAM
Cc1ccc(C)c(S(=O)(=O)N2CCC(c3nc4c(nnn4Cc4ccc5c(c4)OCCO5)c(=O)[nH]3)CC2)c1	-2.5	-0.2	-2.5	8.4	-4.0
Cc1ccc(NC(=O)CSc2nnc(-c3ccc(S(=O)(=O)N4CCOCC4)cc3)n2C)cc1	-4.1	-3.2	-8.1	8.9	-0.7
C#CCOCCOCCOCCNc1nc(N2CCOCC2)nc(N2CCN(C(=O)CCCCCCCCCCNC(=O)[C@@H](CCC(=O)O)n3cc(CCCCCN)nn3)CC2)n1	-3.9	-0.2	-8.1	5.5	-3.5
Cc1cc(C)n(-c2ccc(C(=O)OC(C)C(=O)Nc3ccc(C(N)=O)cc3)cc2)n1 (stereo not given)	3.4	0.1	-31.0*	4.2	-4.4
CCN(CC)CCCNC(=O)c1ccc2c(c1)NC(=O)C(CS(=O)(=O)Cc1cccc(Br)c1)N2 (stereo not given)	3.6	0.0	1.8	-3.2	4.0
Cc1cccc(-n2ncc(C(=O)N3CCOCC3)c2C2CCN(C(=O)OC(C)(C)C)CC2)c1	14.4	1.0	-76.7*	0.6	-4.7
Cc1cccc(/C=N/NC(=O)c2ccc(NC(=O)c3ccc(Cl)cc3)cc2)n1	5.2	0.3	-83.2*	1.5	-11.9
COc1nnc(-c2ccc(N3CCCCC3)c(NC(=O)c3ccccc3)c2)c2ccccc12	2.9	-0.7	-3.1	1.5	-5.0
Cc1ccc(CNC(=O)c2ccc(NS(=O)(=O)c3cccs3)cc2)cc1	-0.2	-0.5	-19.6	1.9	-7.0
O=C(NCc1ccc(Cl)cc1)c1ccc(N2CCCC2=O)cc1	12.6	0.4	-18.9	4.0	-6.5
Cn1c(=O)n(C)c2cc(/C=C(/C#N)C(=O)NCc3ccco3)ccc21	9.8	0.3	2.9	-0.6	-3.2
COC(=O)c1ccc(NS(=O)(=O)c2ccccc2)o1	3.9	1.8	-32.8*	4.9	-5.5
Cc1ccc(NC(=S)NCCSc2ccc(Cl)cc2)c(C)c1	8.2	-1.0	-32.9*	21.5	-6.3
COc1cc(OC)c(NC(=O)C2CCCN(c3ncnc4c3nc3n4CCCCC3)C2)cc1Cl (stereo not given)	33.1*	-0.7	-23.1	0.3	1.2
Cc1ccc(S(=O)(=O)N(CC(=O)N2CCOCC2)c2ccccc2F)cc1	-9.9	0.4	-2.0	-3.7	-3.5
O=C1OC(CC(=O)N(Cc2nnc(-c3ccc(Cl)cc3)o2)C2CC2)c2ccccc21 (stereo not given)	0.3	-0.1	-44.4*	0.7	x
CC1CCc2c(sc(NC(=O)C3c4ccccc4Oc4ccccc43)c2C#N)C1 (stereo not given)	-3.9	1.3	5.0	0.0	0.4
CCOC(=O)c1cnc2ccccc2c1NCc1ccco1	6.9	3.2	-39.2*	5.0	-13.8
CCOc1ccc(-c2nnc3ccc(SCC(=O)Nc4nc5ccc(C)cc5s4)nn23)cc1	-2.2	-0.7	-42.9*	0.9	-15.3
Cc1ccc(-n2c3c(c(=O)[nH]c2=O)C(NC(=O)C(C)(C)C)(C(F)(F)F)C(=O)N3)cc1 (stereo not given)	-0.7	0.2	-73.7*	-0.5	-5.3
O=C(N/N=C/c1ccco1)c1cc(-c2ccc(Br)s2)[nH]n1	3.6	-0.4	-1.1	0.7	-7.3
O=C(Nc1ccc2c(c1)OCO2)c1ccc[n+]([O-])c1	-7.4	0.1	-38.7*	0.3	3.1
Cc1ccc(CN(Cc2ccco2)C(=O)c2oc3ccc(C)cc3c2C)cc1	2.7	4.6	11.7	37.0*	-2.2
O=C(CN1CCN(c2ccccc2O)CC1)Nc1ccccc1C(=O)NCCc1ccccc1	10.1	-0.4	-41.0*	-0.2	4.8
Cc1cc(C(=O)Nc2cccc([N+](=O)[O-])c2C)cs1	-3.6	-0.4	4.0	0.7	-6.0
SMILES	TRHR PAM	TRHR ag	D1 antagonist	D1 agonist	D1 PAM
CC(C)(C)SCCNS(=O)(=O)c1ccc(Cl)cc1	0.9	-0.9	-8.0	-0.1	-4.3
O=C(c1ccc(Cl)cc1)[C@@H]1[C@@H]2C(=O)N(c3ccc(Cl)cc3)C(=O)[C@@H]2C2c3ccccc3C=NN21 (stereo not given in full)	0.2	4.9	-35.0*	27.9	1.3
COCCCNC(=O)c1cc2n(n1)CCCN(Cc1ccc(C)cc1)C2=O	4.5	-1.4	5.2	-0.6	-0.9
CCc1cccc(NC(=O)C2Cc3ccccc3N2C(=O)c2ccccc2)c1 (stereo not given)	3.1	-1.0	3.8	13.6	-0.3
CCOC(=O)CC(NC(=O)Cn1nnc(-c2ccccc2Cl)n1)c1ccc(OC)cc1 (stereo not given)	11.8	7.2	-9.8	64.5*!	-4.2
COC(=O)c1ccc(OCC(O)CN2C(=O)c3ccccc3C2=O)cc1 (stereo not given)	-1.6	0.8	-30.6*	2.6	-10.6
COc1ccc(/C(C)=N/NC(=O)c2ccc(CSc3nncn3C)cc2)cc1	1.0	0.5	-16.9	3.4	-3.7
OCCCCNCc1ccc(OCc2ccccc2)cc1	2.5	-0.3	5.0	16.2	-2.4
Cc1cc(Cl)ccc1NC(=O)c1cccc(NC(=O)N2CCSc3ncccc32)c1	-1.2	-0.2	-48.7*	4.3	-3.1
O=C(CN1CCOCC1)N1CCc2ccccc2C(c2ccccc2)C1 (stereo not given)	-4.3	-0.2	4.5	5.3	0.7
Cc1ccc(-n2c(=S)[nH]c3nc4c(cc3c2=O)COC(C)(C)C4)cc1	5.9	0.1	-48.1*	1.2	-10.4
COc1ccccc1Nc1nc(C)cs1	-4.9	0.9	-3.1	3.1	3.1
COc1ccc(NS(=O)(=O)c2cccc(C(=O)OCC(=O)Nc3cc(C)on3)c2)cc1	8.1	0.1	-14.8	9.3	-1.9
Cc1ccccc1NC(=O)c1sc2nc3c(cc2c1N)CCCC3	6.9	-0.8	3.5	-1.0	-1.2
COc1ccc(NC(=O)CSc2nc(-c3ccc(C)cc3)cc(C(F)(F)F)c2C#N)cc1	1.7	1.3	-41.2*	4.6	-6.5
Clc1cccc(OCCCCN2CCCCC2)c1	34.3*	0.1	-4.3	4.9	-5.5
COc1cc(NC(=O)C2CCCN2S(=O)(=O)c2ccc3c(c2)CC(C)N3C(C)=O)cc(OC)c1 (stereo not given)	5.4	-0.5	4.3	0.3	1.8
O=C(NC1CCCc2c1cnn2-c1ccc(F)cc1F)c1csnn1 (stereo not given)	-3.5	-1.0	-31.4*	1.8	-2.1
CC(=O)c1ccc(S(=O)(=O)N2Cc3ccccc3CC2C(=O)O)cc1 (stereo not given)	0.2	-1.2	26.8	2.3	6.0
CC(NC(=O)COC(=O)c1ccco1)C12CC3CC(CC(C3)C1)C2 (stereo not given)	-0.6	-1.4	-5.4	1.2	3.8
COc1ccc(S(=O)(=O)Nc2ccc(CC#N)cc2)cc1	-3.1	-0.2	-33.1*	5.6	-2.3
CN(C)c1ccc(/C=c2\sc3n(c2=O)CCCN=3)cc1	2.4	13.2	2.8	45.9*	-4.5
CCN(CC(=O)Nc1ccc(OC)cc1)C(=O)c1ccccc1Sc1ccccc1C#N	-5.9	-0.5	-26.1	0.7	-0.8
Cn1c2cc([N+](=O)[O-])sc2c2cnn(Cc3ccccc3F)c(=O)c21	5.9	0.0	-2.9	0.6	2.8
O=C(CSc1nnc(-c2ccccn2)n1Cc1ccco1)c1ccc(-c2ccccc2)cc1	-2.8	0.4	-89.6*	2.5	-5.8
Nc1nonc1-n1nnc(C(=O)N/N=C/c2ccco2)c1-c1ccccc1	4.3	0.6	6.4	4.6	5.8
Cc1cc(C)cc(NC(=O)c2cc(S(=O)(=O)N3CCC(C)CC3)cn2C)c1	-0.1	0.2	8.3	3.3	1.3
